Data: PubChem BioAssay AID1159580 (chemical genetic matrix, 2015)
Where “and” joins values, the source holds several entries; their conditions need not be identical. Equal entries are not always repeated. In all, about 5,500 compounds went through this assay and about 2,000 (36%) were called active. Inconclusive results (about 18%) are left out. Cut-off read from the data, not from the text of the source: active = normalized growth mostly below about 0.91 (no sharp cut-off); inconclusive = no clear call, values can overlap the other calls; inactive = mostly above about 0.92. Some of the results follow.

Test: chemical genetic growth profiling, strain panel (AID 1159580);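 note: tested at 20 µM; growth read once vehicle control cultures reached saturation at 30 °C; 1 = growth at the plate median or of vehicle wells; lower values mean less growth of the strain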
Conditions: S. cerevisiae deletion strains, growth OD

Measured: normalized growth

CN[C@@H]1C(OC2[C@H](O[C@H]3[C@H](O)[C@@H](O)[C@H](N=C(N)N)[C@@H](O)[C@@H]3N=C(N)N)OC(C)[C@]2(O)CO)OC(CO)C(O)C1O (some centres not stated)
inactive: locus YAL021C, strain ccr4, stronger effect = lower value 1.02 | locus YAL026C, strain drs2, stronger effect = lower value 1.02 | locus YAL030W, strain snc1, stronger effect = lower value 0.997 | locus YBL061C, strain skt5, stronger effect = lower value 0.996 | locus YBR009C, strain hhf1, stronger effect = lower value 1.01 | locus YBR021W, strain FUR4, stronger effect = lower value 0.988 | locus YBR023C, strain chs3, stronger effect = lower value 1.01 | locus YBR171W, strain sec66, stronger effect = lower value 0.996 | locus YBR229C, strain ROT2, stronger effect = lower value 0.993 | locus YBR231C, strain swc5, stronger effect = lower value 1.01 | locus YBR279W, strain paf1, stronger effect = lower value 1.01 | locus YCL011C, strain gbp2, stronger effect = lower value 1.05 | locus YCL016C, strain dcc1, stronger effect = lower value 1.02 | locus YCL029C, strain bik1, stronger effect = lower value 0.978 | locus YCL069W, strain vba3, stronger effect = lower value 1.03 | locus YCR088W, strain abp1, stronger effect = lower value 0.994 | locus YDL005C, strain med2, stronger effect = lower value 0.998 | locus YDL035C, strain GPR1, stronger effect = lower value 1.03 | locus YDL040C, strain nat1, stronger effect = lower value 0.999 | locus YDL074C, strain BRE1, stronger effect = lower value 0.989 | locus YDL101C, strain DUN1, stronger effect = lower value 0.979 | locus YDL185W, strain tfp1, stronger effect = lower value 0.984 | locus YDL192W, strain arf1, stronger effect = lower value 0.989 | locus YDR001C, strain nth1, stronger effect = lower value 1.02 | locus YDR069C, strain doa4, stronger effect = lower value 1 | locus YDR101C, strain arx1, stronger effect = lower value 0.992 | locus YDR137W, strain rgp1, stronger effect = lower value 0.998 | locus YDR159W, strain sac3, stronger effect = lower value 0.982 | locus YDR162C, strain NBP2, stronger effect = lower value 1.01 | locus YDR195W, strain ref2 0.942 | locus YDR297W, strain sur2, stronger effect = lower value 1 | locus YDR318W, strain mcm21, stronger effect = lower value 0.98 | locus YDR334W, strain swr1, stronger effect = lower value 1.02 | locus YDR335W, strain msn5, stronger effect = lower value 1.01 | locus YDR388W, stronger effect = lower value 0.975 | locus YDR392W, strain spt3, stronger effect = lower value 1.02 | locus YDR502C, strain sam2, stronger effect = lower value 0.985 | locus YEL003W, strain gim4, stronger effect = lower value 1 | locus YEL037C, strain rad23, stronger effect = lower value 1.01 | locus YEL061C, strain CIN8 (second series), stronger effect = lower value 1.01 | locus YEL061C, strain CIN8, stronger effect = lower value 0.995 | locus YER015W, strain faa2, stronger effect = lower value 1.01 | locus YER016W, strain bim1, stronger effect = lower value 1 | locus YER110C, stronger effect = lower value 0.97 | locus YER111C, strain swi4, stronger effect = lower value 1.01 | locus YER155C, strain BEM2 (second series), stronger effect = lower value 0.994 | locus YER155C, strain BEM2, stronger effect = lower value 0.987 | locus YER167W, strain BCK2, stronger effect = lower value 0.99 | locus YFR010W, strain ubp6, stronger effect = lower value 0.993 | locus YGL078C, strain dbp3, stronger effect = lower value 0.97 | locus YGL086W, strain mad1, stronger effect = lower value 1 | locus YGL167C, strain pmr1, stronger effect = lower value 0.996 | locus YGL173C, strain kem1, stronger effect = lower value 1.02 | locus YGL227W, strain vid30, stronger effect = lower value 0.993 | locus YGL240W, strain doc1, stronger effect = lower value 1.01 | locus YGL248W, strain PDE1, stronger effect = lower value 0.975 | locus YGL253W, strain hxk2, stronger effect = lower value 1.02 | locus YGR135W, strain pre9, stronger effect = lower value 0.956 | locus YGR229C, strain SMI1, stronger effect = lower value 1.02 | locus YGR252W, strain gcn5, stronger effect = lower value 0.943 | locus YHR013C, strain ard1, stronger effect = lower value 1.03 | locus YHR027C, strain rpn1, stronger effect = lower value 1.01 | locus YHR030C, strain SLT2, stronger effect = lower value 0.993 and 1.03 | locus YHR079C, strain IRE1 (second series), stronger effect = lower value 0.98 | locus YHR079C, strain IRE1, stronger effect = lower value 1.03 | locus YHR094C, strain hxt1, stronger effect = lower value 0.972 | locus YHR129C, strain ARP1, stronger effect = lower value 0.998 | locus YHR142W, strain chs7, stronger effect = lower value 1.02 | locus YHR200W, strain rpn10, stronger effect = lower value 0.981 | locus YIL066C, strain RNR3, stronger effect = lower value 0.992 | locus YIL073C, strain SPO22, stronger effect = lower value 0.958 | locus YIL125W, strain kgd1, stronger effect = lower value 0.981 | locus YIR030C, strain dcg1, stronger effect = lower value 0.975 | locus YJL092W, strain hpr5, stronger effect = lower value 0.999 | locus YJL095W, strain BCK1 (second series), stronger effect = lower value 1 | locus YJL095W, strain BCK1, stronger effect = lower value 0.975 and 1.05 | locus YJL115W, strain asf1, stronger effect = lower value 1 | locus YJL129C, strain trk1, stronger effect = lower value 0.981 | locus YJL134W, strain LCB3, stronger effect = lower value 0.99 | locus YJL154C, strain vps35, stronger effect = lower value 1.01 | locus YJL164C, strain tpk1, stronger effect = lower value 1.02 | locus YJL166W, strain qcr8, stronger effect = lower value 1.02 | locus YJL168C, strain set2, stronger effect = lower value 0.973 | locus YJL187C, strain SWE1 (second series), stronger effect = lower value 0.981 | locus YJR043C, strain POL32, stronger effect = lower value 1.04 | locus YJR066W, strain TOR1, stronger effect = lower value 0.975 | locus YJR075W, strain HOC1, stronger effect = lower value 0.985
